Holding throughout (experiment): qHTS profiling for inhibitors of Plasmodium falciparum proliferation (AID 504749); also: nearly all actives have a fitted effect of over 60% in size
Holding throughout (details): P. falciparum in erythrocytes, SYBR Green DNA, 72 h; series mostly up to 28.7 µM

Test [1] has as its system CP305. In outline: (§1)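 Readout was DNA-dye fluorescence from lysed cultures, ex 485/em 535 nm. Parasitized red cells had grown 72 h with compound; data scaled between 0.29 uM artemisinin and DMSO wells and corrected using vehicle-only plates.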
For test [2], the system named is CP315. In outline:
as §1

Test [3] deals with CP325. In outline:
as §1

Test [4] concerns CP329. In outline: as §1
Test [5] concerns CP335. In outline:
as §1

The subject of test [6] is DFO2036. In outline: as §1
The test system of test [7] is DIV14. In outline: as §1
For test [8], the system named is DIV17. In outline: as §1
Test [9] has as its system DIV30. In outline: as §1
Test [10] relates to Dd2. In outline:
as §1

The subject of test [11] is ECU. In outline: as §1
Test [12] has as its system FAB9. In outline:
as §1

Test [13] deals with GB4. In outline:
as §1

The subject of test [14] is HB3. In outline:
as §1

The test system of test [15] is ICS. In outline: as §1
Test [16] relates to JCK. In outline: as §1
The test system of test [17] is P93_24. In outline:
as §1

Test [18] deals with P94_40. In outline: as §1
The subject of test [19] is PAD. In outline:
as §1

Test [20] deals with N140. In outline:
as §1

Each structure is given as a SMILES string. Inconclusive results are not listed. Calls of active or inactive are those of the source. Calls follow the shape of the dose curve; as a rule, active = well fitted inhibition curve with a large enough effect; inconclusive = small, poorly fitted or top-dose-only effect; inactive = flat fitted curve, though single readings scatter.
Potency is read from the fitted curve at half-maximal effect.

As for `CC(=O)Oc1cccc2c1C(=O)c1c(OC(C)=O)cc(C(=O)O)cc1C2=O`, the Potency entry in [1], in test [2], in test [3], in test [4], in test [5] and in test [6] was “inactive” throughout. For the same molecule, the Potency result in test [7], in test [8], in test [9], in [10], in test [11] and in test [12] was “inactive” throughout. The Potency result in test [13], in [14], in [15], in [16], in test [17] and in test [18] was “inactive” each time. In addition, the Potency result in [19] is “inactive”.
Regarding `CC(C)c1nc(N(C)S(C)(=O)=O)nc(-c2ccc(F)cc2)c1/C=C/C(O)CC(O)CC(=O)O` (stereo not drawn), the Potency result in test [1], in test [2], in [3], in [4], in [5] and in test [6] was “inactive” throughout. In addition, the Potency result in [7], in [8], in test [9], in test [10], in test [11] and in test [12] was “inactive” each time. Besides, the Potency result in test [13], in test [14], in test [15], in test [16], in test [20] and in test [17] was “inactive” in each case. Also, the Potency result in test [18] and in test [19] was “inactive” throughout.
For `Nc1ncnc2c1ncn2[C@H]1CC[C@@H](CO)O1`, the Potency result in test [1], in test [2], in test [3], in [4], in test [5] and in [6] was “inactive” each time. In addition, the Potency result in [7], in test [8], in test [9], in test [10], in [11] and in test [12] was “inactive” in each case. The Potency result in test [13], in test [14], in test [15], in test [16], in test [20] and in [17] was “inactive” each time. Besides, the Potency entry in test [18] and in [19] was “inactive” each time.
As for `COc1cc(C)c(/C=C/C(C)=C/C=C/C(C)=C/C(=O)O)c(C)c1C`, the Potency result in [1], in test [2], in test [3], in test [4], in test [5] and in test [6] was “inactive” each time. Also, the Potency result in test [7], in [8], in test [9], in test [10], in [11] and in test [12] was “inactive” in each case. Moreover, the Potency result in test [13], in test [14], in test [15], in [16], in [20] and in [17] was “inactive” each time. The Potency entry in test [18] and in test [19] was “inactive” in each case.
Take `CC(=O)Nc1ccc(OC(=O)c2ccccc2O)cc1`: the Potency entry in [1], in test [2], in [3], in [4], in test [5] and in [6] was “inactive” each time. Moreover, the Potency result in test [7], in test [8], in test [9], in test [10], in test [11] and in test [12] was “inactive” in each case. In addition, the Potency result in test [13], in test [14], in [15], in [16], in [20] and in test [17] was “inactive” in each case. Further, the Potency entry in [18] and in test [19] was “inactive” in each case.
As to `O=C(O)[C@H]1C(=CCO)O[C@H]2CC(=O)N12`, the Potency entry in test [1], in test [2], in test [3], in test [4], in [5] and in [6] was “inactive” throughout. Besides, the Potency entry in [7], in test [8], in test [9], in test [10], in test [11] and in test [12] was “inactive” in each case. For the same molecule, the Potency entry in test [13], in test [14], in test [15], in [16], in test [20] and in test [17] was “inactive” throughout. Further, the Potency result in test [18] and in [19] was “inactive” each time.
For the molecule `CC(C)=CCC/C(C)=C/CC/C(C)=C/CC/C=C(\C)CC/C=C(\C)CCC=C(C)C`, the Potency entry in test [1], in [2], in test [3], in [4], in test [5] and in test [6] was “inactive” each time. The Potency entry in test [7], in test [8], in [9], in test [10], in [11] and in test [13] was “inactive” throughout. Moreover, the Potency entry in test [14], in test [15], in test [20], in test [17], in [18] and in test [19] was “inactive” each time. In addition, in test [12], the Potency was 10 pM (active).
Turning to `CCN(CC)CCOc1ccccc1OC`, the Potency result in [1], in test [2], in test [3], in [4], in test [5] and in test [6] was “inactive” each time. The Potency entry in test [7], in test [8], in [9], in test [10], in [11] and in test [12] was “inactive” each time. Moreover, the Potency result in test [14], in [15], in test [16], in [20], in test [17] and in test [18] was “inactive” throughout. Also, the Potency entry in test [19] was “inactive”.
Turning to `O=C(O)c1ccc(OCCn2ccnc2)cc1`, the Potency entry in [1], in [2], in [3], in test [4], in [5] and in test [6] was “inactive” throughout. Further, the Potency result in test [7], in test [8], in test [9], in test [10], in test [11] and in test [12] was “inactive” in each case. Also, the Potency entry in test [13], in test [14], in test [15], in test [16], in test [20] and in test [17] was “inactive” in each case. The Potency result in test [18] and in [19] was “inactive” each time.
Turning to `[O]=[Bi][O]C(=O)[O][Bi]=[O]`, the Potency result in test [1], in [2], in test [3], in test [4], in [5] and in test [6] was “inactive” throughout. Further, the Potency entry in [7], in test [8], in test [9], in [10], in test [11] and in test [12] was “inactive” each time. In addition, the Potency result in test [13], in [14], in test [16], in [20], in [17] and in [18] was “inactive” in each case. In addition, the Potency result in test [19] is “inactive”.
Turning to `CC1CCCCN1CCCOC(=O)c1ccccc1` (stereo not drawn), the Potency result in [1], in test [2], in test [3], in [4], in test [5] and in test [6] was “inactive” throughout. The Potency result in test [7], in [8], in test [9], in test [10], in [11] and in [12] was “inactive” throughout. In addition, the Potency result in [14], in test [15], in test [16], in test [20], in test [17] and in test [18] was “inactive” throughout. Besides, the Potency entry in [19] was “inactive”.
For `COc1ccc(/C=C/C(=O)OCCC(C)C)cc1`, the Potency result in [1], in test [2], in test [3], in [4], in test [5] and in test [6] was “inactive” each time. Moreover, the Potency result in test [7], in [8], in test [9], in [10], in test [11] and in test [12] was “inactive” each time. The Potency entry in test [13], in test [14], in test [15], in [16], in test [17] and in [18] was “inactive” throughout. The Potency result in test [19] was “inactive”.
Turning to `CC1CC(O)CC(C)(C)C1` (stereo not drawn), the Potency entry in [1], in [2], in [3], in test [4], in test [5] and in [6] was “inactive” in each case. The Potency entry in [7], in test [8], in test [9], in [10], in test [11] and in test [12] was “inactive” each time. The Potency entry in test [13], in test [14], in test [15], in test [16], in test [20] and in [17] was “inactive” each time. Also, the Potency entry in [18] and in test [19] was “inactive” throughout.
Turning to `C/C=C/C=C/C(=O)O`, the Potency result in test [1], in [2], in test [3], in [4], in test [5] and in [6] was “inactive” each time. Also, the Potency entry in test [7], in test [8], in test [9], in [10], in test [11] and in [12] was “inactive” in each case. In addition, the Potency entry in test [13], in test [14], in test [15], in test [16], in test [20] and in test [18] was “inactive” throughout. Besides, the Potency result in [19] is “inactive”.

For the origin of these results see PubChem BioAssay (NCATS).
